D1 antagonist – antagonists of human D1 dopamine receptor | 360,000 compounds, 3.2% hits | HEK293 TREx D1 cells, calcium flux, dopamine EC80; hits give low values | activity change, negative = inhibition, % at 10 µM; in the data active = activity change below about -30%; also: % is scaled to controls: 0 for no effect and ±100 for the full control effect
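After overnight tetracycline induction at 30 C, force-coupled D1 HEK293 cells took up a no-wash calcium dye at room temperature. Compounds were added and monitored 180 s, and the response to EC80 dopamine was then recorded.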
TRHR enhancer – allosteric enhancers of human TRH receptor. 360,000 compounds, 0.66% hits. TRHR cells, fluo-8 calcium fluorescence, EC20 TRH enhancement. enhancement, % at 2 µM; in the data active = enhancement above about 30%; also: 0% is about no effect
Target sequence (P34981 whole entry, looked up): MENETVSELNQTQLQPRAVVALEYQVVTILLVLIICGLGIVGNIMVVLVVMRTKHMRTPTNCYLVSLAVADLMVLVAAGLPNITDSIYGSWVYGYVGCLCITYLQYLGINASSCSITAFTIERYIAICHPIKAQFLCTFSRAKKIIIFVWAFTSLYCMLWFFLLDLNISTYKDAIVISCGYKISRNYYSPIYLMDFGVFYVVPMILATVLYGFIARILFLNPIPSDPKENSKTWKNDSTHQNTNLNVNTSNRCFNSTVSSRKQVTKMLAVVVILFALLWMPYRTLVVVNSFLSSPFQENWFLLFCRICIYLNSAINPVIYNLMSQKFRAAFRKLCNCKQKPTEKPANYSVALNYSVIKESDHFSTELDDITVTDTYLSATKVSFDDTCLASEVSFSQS
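TRHR-expressing cells loaded with fluo-8 calcium dye were read kinetically (ex 480/em 530) during compound addition, then stimulated with an EC20 of TRH (10 nM final). Enhancement of the Gq-mediated intracellular calcium response was scored.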
TRHR agonist – TRH receptor (human) agonism | AID 493084 | activation, % at 2 µM | TRHR cells, calcium flux fluo-8, FDSS agonist mode | 360,000 compounds, 0.18% hits; also: 0% is about no effect
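TRHR-expressing cells, plated overnight in medium with 10% serum, were loaded with fluo-8 calcium dye at room temperature. After a 10 s baseline, library compound was pin-added and calcium release was recorded kinetically (ex 480/em 530) as agonist response.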
D1 agonist – agonists of human D1 dopamine receptor; P21728; 360,000 compounds, 1% hits; activation, % at 2 µM; HEK293 T-REx D1 cells, calcium flux, agonist mode; also: 0% is about no effect
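Tetracycline-induced HEK293 TREx D1 cells, force-coupled to calcium signalling, were dye-loaded with a no-wash calcium kit. Compound was pin-added after a 10 s baseline. Fluorescence was read kinetically at 1 cycle/s for 180 s, with calcium rises flagged as agonism.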
D1 potentiator – potentiators of human D1 dopamine receptor; P21728; HEK293 TREx D1 cells, calcium flux, dopamine EC20 potentiation; 360,000 compounds, 0.036% hits; potentiation, % at 10 µM; in the data active = potentiation above about 30%; also: 0% is about no effect
The depositor's hits bear a star; . = no result shown; ! = repeats disagree. A selection: hits, their analogues and other compounds. The true share with any hit is near 4.7%. Rule as the data show it, unless noted: active = activation above about 30%; inactive = the rest.

SMILES	D1 antagonist	TRHR enhancer	TRHR agonist	D1 agonist	D1 potentiator
CCOc1ccc(N(CC(=O)NCCOc2ccc(C)cc2)S(=O)(=O)c2ccccc2)cc1	-38*	13	1	54*	12
Cc1ccc(NC(=O)C(=O)NCC(c2cccnc2)N2CCN(Cc3ccccc3)CC2)cc1C (centres undefined)	-2	2	0	1	5
CCOC(=O)C(Cc1cc(C(C)=O)ccc1OC(C)C)C(=O)OCC	-34*	-18	-1	-1	-2
CCOc1ccc(CC(=O)NC2CC(=O)N(c3ccc4c(c3)OCCO4)C2)cc1 (centres undefined)	.	2	0	-3	-1
CCc1ccc(NC(=O)Cn2nnc(-c3ccccc3N)n2)cc1	-9	-9	-1	4	-1
O=C(CSc1nc(O)c(Cc2ccccc2)c(=O)[nH]1)Nc1ccccc1	-7	1	1	1	1
Cc1ccccc1CN1C(=O)C(O)(c2c[nH]c3ccccc23)c2cc(Cl)ccc21 (centres undefined)	-1	-2	1	1	-4
COc1ccccc1NC(=O)c1cc2c(n(-c3ccc(C)cc3)c1=O)CC(C)(C)CC2=O	-31*	-7	2	-2	-1
CCOc1ccc(NC(=O)Cn2c(=O)oc3cc(S(=O)(=O)N4CCC(C)CC4)ccc32)cc1	-13	-2	-1	-1	-3
NS(=O)(=O)c1ccc(CCNC(=O)COC(=O)C2CCC2)cc1	5	33*	0	0	-2
O=C(NC(=S)Nc1ccccn1)c1cccc([N+](=O)[O-])c1	-55*	-6	0	0	-6
O=C(Cc1ccccc1F)Nc1cccc2cccnc12	5	6	0	-1	-1
COc1ccc(OC)c(C2CC(=O)c3c([nH]c(C(=O)OCc4ccc(C)cc4)c3C)C2)c1 (centres undefined)	-2	-2	2	5	-3
Cc1cnc(C(=O)OCC(=O)Nc2ccc(C)c(S(=O)(=O)N3CCCCCC3)c2)cn1	12	33*	0	1	-2
COc1ccc(C2=NN(C(=O)CSc3nnc(C)c(=O)n3N)C(c3ccco3)C2)cc1 (centres undefined)	-80*	4	-1	2	-5
CCCN(CCC)C(=O)c1cc2c(=O)n3cccc(C)c3nc2n1C	8	4	0	0	-1
CC1=C(C(=O)OCc2ccccc2)C(c2ccc(Cl)cc2Cl)NC(=O)N1CCCCCC(=O)O (centres undefined)	-27	-1	-1	-2	-4
O=C(NCCCl)c1ccc(OCc2ccccc2)cc1Cl	-10	-1	1	57*	-5
COc1cc(NC(=O)C(CC(C)C)NS(=O)(=O)c2ccc3c(c2)CCCC(=O)N3)cc(OC)c1 (centres undefined)	-10	6	1	2	4
N#C/C(=C\c1ccc(-c2ccc(Br)cc2)o1)C(=O)NCCc1c[nH]c2ccccc12	-34*	6	1	3	-6
COc1ccc(CC(=O)Nc2c(C(=O)N3CCN(c4ccccc4OC)CC3)oc3ccccc23)cc1OC	-6	-14	0	3	-4
COc1cc(/C=N/N2C(=O)CSC2=S)ccc1O	2	1	6	15	-1
COc1ccc(Cl)cc1NC(=O)[C@@]1(CC(=O)O)CC(/C=C/c2ccccc2)=NO1	-35*	-5	1	4	4
CN(C)CCN(Cc1ccco1)C(=O)c1oc2ccccc2c1NC(=O)c1cccc(F)c1	-16	7	-1	66*	4
CC(=O)NC(=S)Nc1ccc(S(=O)(=O)N2CCOCC2)cc1	-8	32*	0	1	-4
SMILES	D1 antagonist	TRHR enhancer	TRHR agonist	D1 agonist	D1 potentiator
Nc1c(C(=O)CSc2nccn2-c2cccc(F)c2)c(=O)[nH]c(=O)n1C1CC1	-31*	-5	0	3	-3
Cc1ccccc1C(=O)NNC(=S)NC(=O)c1cccs1	-29	-7	21	136*	-9
CCN(c1ccccc1)S(=O)(=O)c1ccc(NCC2COc3ccccc3O2)nc1 (centres undefined)	-10	0	-1	8	8
Cn1cc(C(=O)NCCc2ccccc2)c(=O)c2cc(S(=O)(=O)N3CCCCC3)ccc21	5	-4	0	1	3
CCOC(=O)C1C(=O)NC(N2CCN(Cc3ccccc3)CC2)=NC1c1ccco1 (centres undefined)	-36*	0	0	1	-1
CCNc1nc2c(c(=O)n(C)c(=O)n2C)n1Cc1ccc(Cl)cc1	-2	0	-2	8	-2
CCc1cccc(NC(=O)C(Cc2ccccc2)NS(=O)(=O)c2ccc3c(c2)oc(=O)n3C)c1 (centres undefined)	-11	15	0	31*	-3
COCCNC(=O)C(=O)Nc1cc2c3c(c1)CCC(=O)N3CCC2	-31*	5	0	3	-8
Cc1ccc(S(=O)(=O)N2CCOC23CCN(C(=O)c2cc(Cl)ccc2Cl)CC3)cc1	-25	-4	0	7	-9
Cc1ccc(C)c(NC2=C(Cl)C(=O)OC2OC(=O)c2ccco2)c1 (centres undefined)	-14	0	1	19	-5
Cc1cc(F)ccc1S(=O)(=O)N1CCCOC1CNC(=O)C(=O)NCCc1ccccc1 (centres undefined)	-34*	-6	0	3	-5
O=C(N=c1ccn(-c2nc3ccccc3nc2NS(=O)(=O)c2ccccc2)cc1)c1ccccc1Cl	4	39*	5	38*	-4
O=C(COc1ccc(Cl)cc1)Nc1ccc(-c2nc3ccccc3s2)c(O)c1	7	0	-1	-1	-1
COc1ccc(N2CCN(c3nc4ccccc4n4c(C)nnc34)CC2)cc1	-76*	0	0	0	-5
Cc1ccc(C(=O)Nc2nc(-c3ccc(F)cc3)cs2)o1	-48*	11	0	2	-6
Cc1ccccc1NC(=O)C1CCCN(C(=O)Nc2ccc(F)cc2)C1 (centres undefined)	12	4	0	0	-10
O=C(NCCO)C(=O)c1c(-c2ccccc2)cc2ccccn12	-31*	12	0	0	-3
Cc1c(O)ccc(/C(Cc2ccc3ccccc3n2)=N\O)c1O	-31*	3	0	21	-6
O=C(NCc1ccccc1Cl)C1CCCN(C(=O)c2cnn(-c3ccc(F)cc3)c2-n2cccc2)C1 (centres undefined)	-4	4	0	2	-2
COc1ccc(-c2n[nH]c3c2cnc2cc(OC)c(OC)cc23)cc1	-4	23	0	1	0
C#CC(C)(CC)NC(=O)c1cc2c(n(-c3ccc(Cl)cc3)c1=O)CC(C)(C)CC2=O (centres undefined)	-2	-5	-3	-1	1
COc1cccc(NC(=O)c2ccccc2-c2nc(-c3ccc(Cl)cc3)no2)c1	-33*	-1	-1	7	3
O=C(NCc1ccc2c(c1)OCO2)Nc1cccc(Cl)c1	-41*	-6	0	14	-10
O=C(c1ccc(CS(=O)c2ccccc2Cl)o1)N1CCN(c2ccccn2)CC1 (centres undefined)	-36*	-6	0	3	-4
O=C(CS(=O)(=O)c1cccc2nsnc12)N1CCN(c2ccc(F)cc2)CC1	-10	-2	0	3	-5
COC(=O)c1ccc(Cn2cc(C(F)(F)F)ccc2=O)cc1	-1	-3	1	4	-5
